This is an account of results in PubChem BioAssay (Tox21).

Experiment [1] in a line: qHTS assay to identify small molecule antagonists of the estrogen related receptor (ERR) signaling pathway from Tox21 library - cell viability counter screen (AID 1224834). Also: nearly all actives have a fitted effect of over 30% in size. Also: potency is read from the fitted curve at half-maximal effect. Summed up: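 ERR reporter cells were plated 6 h before compound addition, then exposed to test compounds in DMSO for 17.5 h at 37 C. Viability was read as CellTiter-Fluor fluorescence after a 30-minute incubation at 37 C.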
Background: Quantitative high-throughput screening tests each substance at several concentrations.

The target in experiment [2] is Luciferin 4-monooxygenase (Photinus pyralis) (UniProt P08659). Briefly: qHTS assay to identify small molecule inhibitors of firefly luciferase (AID 1224835). Also: nearly all actives have a fitted effect of over 25% in size. Also: potency is read from the fitted curve at half-maximal effect. Summed up:
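Inhibition of purified Photinus luciferase is measured by luminescence. Substrate levels (D-luciferin, ATP) sit at their KM values. Each compound is tested in a concentration series.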

Experiment [3] can be described thus: qHTS assay to identify small molecule agonists of the constitutive androstane receptor (CAR) signaling pathway - cell viability counter screen (AID 1224836). Also: nearly all actives have a fitted effect of over 45% in size. Summed up: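 23 h treatment, 37 C, 5% CO2. Cell line: HepG2 stably expressing hCAR with a CYP2B6-2.2kb construct. Co-treatment: PK11195, 0.75 uM final. Read-out: CellTiter-Fluor fluorescence intensity.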

Experiment [4] in a line: qHTS assay to identify small molecule antagonists of the estrogen related receptor signaling pathway with the pleiotropic PPARgamma coactivator (PGC) from Tox21 10K library - cell viability counter screen (AID 1224840; active = well fitted cell-killing curve with a large enough effect in the repeat runs, not every such curve was filed as active; also: nearly all actives have a fitted effect of over 40% in size). Summed up: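 PGC/ERR cells were seeded at 2,000 cells/well and left 6 hours at 37 C/5% CO2 before pin-tool addition of compounds in DMSO. After 17.5 hours at 37 C, CellTiter-Fluor was added and fluorescence read 30 minutes later.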

Experiment [5] is described as follows: qHTS assay to identify small molecule agonists of the hypoxia (HIF-1) signaling pathway - cell viability counter screen (AID 1224844; calls by dose curve; also: nearly all actives have a fitted effect of over 50% in size). In short, it runs like this: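 HRE-bla ME-180 cells in medium with 0.5% dialyzed FBS were preincubated 5 hrs at 37C, exposed to compounds for 17 hrs, then viability was read as CellTiter-Glo luminescence after 30 min at room temperature, in the reporter wells.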

Experiment [6] can be described thus: qHTS assay to identify small molecule agonists of H2AX (AID 1224845; active = well fitted activation curve with a large enough effect in the signal ratio in the repeat runs, not every such curve was filed as active; the % refers to the signal ratio; also: potency is read from the fitted curve at half-maximal effect). Summed up: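 Phospho-H2AX Ser139 measured by HTRF (ex 320 nm; em 665 and 620 nm) after 24 hr antibody incubation. Compounds, 15 concentrations, 0.76% DMSO, were applied to CHO-K1 cells for 3hr at 37C before lysis.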
Experiment [7] in a line: qHTS assay to identify small molecule agonists of the hypoxia (HIF-1) signaling pathway (AID 1224846; active = well fitted activation curve with a large enough effect in the signal ratio in the repeat runs, not every such curve was filed as active; the % refers to the signal ratio). Summed up:
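HRE-bla ME-180 cells (beta-lactamase reporter under hypoxia response element) were plated at 2,000 cells/well in medium with 0.5% dialyzed FBS, rested 5 hrs, then given compounds in DMSO for 17 hrs at 37C, 5% CO2. Reporter induction was read with CCF4-AM FRET substrate.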

A short description of experiment [8]: qHTS assay to identify small molecule agonists of H2AX - cell viability counter screen (AID 1224847; calls by dose curve; also: top concentration of the series differs between compounds; nearly all actives have a fitted effect of over 30% in size). Summed up:
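Compounds tested at 15 concentrations were incubated 3 hr at 37C with wild-type CHO-K1 cells; cellular ATP-based luminescence (CellTiter-Glo) indicated viability.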

A short description of experiment [9]: qHTS RealTime-Glo MT Cell Viability Assay in HepG2 cells - 24 hour (AID 1224867). Also: nearly all actives have a fitted effect of over 50% in size. Summed up:
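Luminescence read-out: viable HepG2 cells reduce a prosubstrate to a NanoLuc substrate, giving a signal proportional to live cell number. Reads taken at 0, 8, 16, 24, 32 and 40 h of compound exposure at 37 C.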

A short description of experiment [10]: qHTS RealTime-Glo MT Cell Viability Assay in HEK293 cells - 32 hour (AID 1224868). Also: top concentration of the series differs between compounds; nearly all actives have a fitted effect of over 50% in size. In short, it runs like this:
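Nonlytic real-time viability readout: viable cells convert prosubstrate to NanoLuc substrate, giving luminescence proportional to live cell number. HEK293, 600 cells/well, compound added after 5 h, continuous culture at 37 C.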

Experiment [11] can be described thus: qHTS assay to identify small molecule antagonists of the estrogen related receptor signaling pathway with the pleiotropic PPARgamma coactivator (PGC) from Tox21 10K library (AID 1224841; call rule not given here; also: actives are mostly falling curves and most rising ones were filed inactive; nearly all actives have a fitted effect of over 50% in size). In short, it runs like this:
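PGC/ERR reporter cells were seeded at 2,000 cells/well and held 6 hours at 37 C/5% CO2 before pin-tool addition of compounds in DMSO. After 18 hours at 37 C, One-Glo was added and luminescence read after 30 minutes at room temperature.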

A short description of experiment [12]: qHTS assay to identify small molecule agonists of the estrogen related receptor signaling pathway with the pleiotropic PPARgamma coactivator (PGC) from Tox21 10K library (AID 1224842). Also: nearly all actives have a fitted effect of over 15% in size. Summed up: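 Luminescence from One-Glo (30 min, room temperature) measured after PGC/ERR cells had 18 h at 37 C with pinned compound (23 nL in DMSO). Cells had been seeded at 2,000 per well and pre-incubated 6 h.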

The target in experiment [13] is Thyrotropin receptor (Homo sapiens) (UniProt P16473). Nature of the experiment: qHTS assay to identify small molecule agonists of the thyroid stimulating hormone receptor (TSHR) signaling pathway (AID 1224843; calls by dose curve; also: nearly all actives have a fitted effect of over 45% in size). Summed up:
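Screening of the Tox21 10K collection used HEK293 cells engineered with TSHR at 800 cells per well. After a 30-min room-temperature compound exposure, HTRF cAMP reagents were added and fluorescence recorded 1 h later.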

Experiment [14] is described as follows: qHTS assay to identify small molecule antagonists of the estrogen related receptor (ERR) signaling pathway from Tox21 library (AID 1224848). Also: nearly all actives have a fitted effect of over 50% in size. In short, it runs like this: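 Antagonist-mode screen of the Tox21 10K library in an NTP-provided ERR reporter cell line; 18 h compound exposure at 37 C, luminescence measured with ONE-Glo.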
A short description of experiment [15]: qHTS assay to identify small molecule agonists of the estrogen related receptor (ERR) signaling pathway from Tox21 library (AID 1224849; calls by dose curve; also: nearly all actives have a fitted effect of over 15% in size). Particulars: ERR reporter cell line, ONE-Glo luciferase, 18 h. In short, it runs like this:
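ERR reporter cell line (NTP) seeded, rested 6 h at 37 C/5% CO2, then pinned with Tox21 compounds in DMSO. After 18 h at 37 C, ONE-Glo luciferase luminescence was read following 30 min at room temperature.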

The target of experiment [16] is Nuclear receptor subfamily 1 group I member 3 (Homo sapiens) (UniProt Q14994). Nature of the experiment: qHTS assay to identify small molecule antagonists of the constitutive androstane receptor (CAR) signaling pathway (AID 1224838). Also: nearly all actives have a fitted effect of over 40% in size. In short, it runs like this: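 HepG2 cells stably co-transfected with hCAR and a CYP2B6-2.2kb luciferase reporter were seeded 4 h before compound addition at 15 concentrations. Cells were stimulated with 50 nM CITCO (final) for 24 h at 37 C; luciferase luminescence was then read.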
Nuclear receptor subfamily 1 group I member 3 (Homo sapiens), sequence (Q14994 whole entry, looked up): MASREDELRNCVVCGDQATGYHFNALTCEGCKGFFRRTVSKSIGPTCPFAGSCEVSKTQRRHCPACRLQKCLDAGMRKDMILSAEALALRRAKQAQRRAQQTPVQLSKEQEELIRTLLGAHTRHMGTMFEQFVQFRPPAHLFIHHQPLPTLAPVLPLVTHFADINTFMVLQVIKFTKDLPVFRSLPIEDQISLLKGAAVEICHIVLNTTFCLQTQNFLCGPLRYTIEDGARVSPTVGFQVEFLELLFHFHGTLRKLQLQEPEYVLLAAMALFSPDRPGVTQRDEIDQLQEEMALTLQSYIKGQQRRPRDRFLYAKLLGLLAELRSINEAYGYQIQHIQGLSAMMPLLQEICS

Experiment [17] has the same target. Briefly: qHTS assay to identify small molecule agonists of the constitutive androstane receptor (CAR) signaling pathway (AID 1224839). Also: nearly all actives have a fitted effect of over 15% in size. In short, it runs like this:
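Compounds tested at 15 concentrations on HepG2 cells stably harbouring hCAR and CYP2B6-2.2kb reporter constructs, co-treated with PK11195 (0.75 uM final), 24 h at 37 C; luminescent reporter signal quantified.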

The nature of experiment [18]: A CellTox Green Cytotoxicity Assay to monitor cytotoxicity in HEK293 cells - 0 hour (AID 1224869). Also: nearly all actives have a fitted effect of over 50% in size. Also: potency is read from the fitted curve at half-maximal effect. In short, it runs like this: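 HEK293 cells premixed with CellTox Green dye were seeded at 600 cells/well and left 5 h at 37 C/5% CO2 before pin transfer of 23 nL compound in DMSO. Fluorescence from dye bound to dead-cell DNA was read during 40 h treatment.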
A short description of experiment [19]: qHTS assay to identify small molecule antagonists of the constitutive androstane receptor (CAR) signaling pathway - cell viability counter screen (AID 1224837). Also: nearly all actives have a fitted effect of over 45% in size. Summed up: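 HepG2 cells stably expressing hCAR and a CYP2B6-2.2kb reporter were plated and pre-incubated 4 hr at 37 C/5% CO2, then given compounds at 15 concentrations plus 50 nM CITCO (final). After 23 hr, viability was read by CellTiter-Fluor fluorescence.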

Several values for one entry are separate records, joined by “and”; a condition that tells them apart may be missing. Equal entries are not always repeated. Results filed as inconclusive are left out. Some structures have more than one record in an assay (separate samples or runs), and their calls can disagree. Activity calls are given as the source filed them. Unless noted, calls follow the shape of the dose curve; as a rule, active = well fitted curve in the direction sought with a large enough effect in the repeat runs; inconclusive = weak or mixed curves; inactive = no such curve, though single readings can be large; an effect the other way counts as inactive or inconclusive.
% is scaled to controls: 0 for no effect and ±100 for the full control effect.

Thyrotropin receptor (Homo sapiens), sequence (P16473 whole entry, looked up): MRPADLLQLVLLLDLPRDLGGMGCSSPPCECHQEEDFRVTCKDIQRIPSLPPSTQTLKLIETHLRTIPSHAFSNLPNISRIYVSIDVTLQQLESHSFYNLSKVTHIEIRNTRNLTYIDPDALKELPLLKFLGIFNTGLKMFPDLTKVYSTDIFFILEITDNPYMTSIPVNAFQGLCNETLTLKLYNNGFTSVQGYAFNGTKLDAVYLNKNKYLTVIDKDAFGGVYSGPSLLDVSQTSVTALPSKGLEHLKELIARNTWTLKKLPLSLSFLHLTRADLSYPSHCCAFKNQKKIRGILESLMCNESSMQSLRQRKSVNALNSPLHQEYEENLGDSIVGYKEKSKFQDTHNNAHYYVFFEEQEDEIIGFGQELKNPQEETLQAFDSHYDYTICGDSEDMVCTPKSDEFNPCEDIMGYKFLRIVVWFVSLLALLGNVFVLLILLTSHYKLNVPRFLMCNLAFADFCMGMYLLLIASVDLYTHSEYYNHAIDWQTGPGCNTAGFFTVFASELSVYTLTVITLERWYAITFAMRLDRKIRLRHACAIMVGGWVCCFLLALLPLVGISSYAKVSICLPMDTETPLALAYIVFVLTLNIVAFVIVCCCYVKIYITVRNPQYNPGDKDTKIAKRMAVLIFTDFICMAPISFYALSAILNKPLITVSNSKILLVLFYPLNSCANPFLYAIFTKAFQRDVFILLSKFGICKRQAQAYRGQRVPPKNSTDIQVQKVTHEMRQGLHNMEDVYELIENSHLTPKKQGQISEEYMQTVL
Luciferin 4-monooxygenase (Photinus pyralis), sequence (P08659 whole entry, looked up): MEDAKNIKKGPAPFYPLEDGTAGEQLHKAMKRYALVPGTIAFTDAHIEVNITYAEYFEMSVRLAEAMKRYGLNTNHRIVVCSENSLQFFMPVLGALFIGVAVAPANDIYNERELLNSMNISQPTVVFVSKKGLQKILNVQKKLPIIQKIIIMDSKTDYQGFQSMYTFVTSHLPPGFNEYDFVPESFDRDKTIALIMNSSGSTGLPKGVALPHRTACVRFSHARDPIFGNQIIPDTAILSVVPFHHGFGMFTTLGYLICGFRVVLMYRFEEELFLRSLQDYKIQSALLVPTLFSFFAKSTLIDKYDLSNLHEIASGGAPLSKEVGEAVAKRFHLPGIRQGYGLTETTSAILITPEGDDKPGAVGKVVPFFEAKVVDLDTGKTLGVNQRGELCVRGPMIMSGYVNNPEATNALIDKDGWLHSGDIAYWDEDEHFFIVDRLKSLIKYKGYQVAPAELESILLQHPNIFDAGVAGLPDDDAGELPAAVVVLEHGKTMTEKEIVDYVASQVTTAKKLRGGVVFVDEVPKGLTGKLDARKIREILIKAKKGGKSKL

Take `O=S(=O)(O)OOS(=O)(=O)O`: the Potency result in experiment [1], in experiment [2], in experiment [3], in [4], in [5] and in experiment [6] was “inactive” in each case. Moreover, the Potency result in experiment [8] and in experiment [10] was “inactive” throughout. Further, the call in experiment [7] and in [9] was inactive.
On to `O=[N+]([O-])c1cc([As](=O)(O)O)ccc1O`, for which, in experiment [1], the Potency was 60.7 µM (active). The Potency result in experiment [2], in experiment [3], in experiment [4], in experiment [11], in experiment [12] and in [13] was “inactive” each time. The Potency entry in experiment [5], in experiment [6], in experiment [8], in experiment [14] and in [10] was “inactive” in each case. Besides, the compound was called inactive in experiment [7] and in experiment [9]. Moreover, the activity change, positive = activation in [15] (at 42.5 µM (top of the series)) is -1.93% (inactive); in experiment [15] (at 92.4 µM (top of the series)), -21.2% (inactive) and 4.02% (inactive).
With `CC(=O)C1CCOC1=O` (stereo not given), the Potency entry in experiment [1], in experiment [2], in experiment [3], in experiment [13], in [6] and in [10] was “inactive” each time. In addition, the compound was called inactive in [7] and in experiment [9].
`C=CCN=C=S`: the Potency result in experiment [1], in experiment [2], in [3], in [16], in [17] and in experiment [11] was “inactive” throughout. In addition, the Potency result in experiment [12], in [13], in experiment [6], in experiment [8], in experiment [14] and in [10] was “inactive” throughout. The Potency entry in experiment [18] is “inactive”. The compound was classed as inactive in experiment [7] and in experiment [9]. Further, the activity change, positive = activation in experiment [15] (at 92.4 µM (top of the series)) is 10.8% (inactive) and 0.847% (inactive).
Take `Cc1cccc(C)c1NC(=O)CN1CCCC1=O`: the Potency entry in experiment [1], in experiment [2], in experiment [3], in [4], in [5] and in experiment [6] was “inactive” throughout. Also, the Potency entry in experiment [8], in experiment [10] and in [18] was “inactive” throughout. In addition, the outcome in experiment [7] and in experiment [9] was inactive.
Turning to `CCCCCCCCCCCCCCCCCC(=O)O`, the Potency entry in experiment [1], in experiment [3], in experiment [4], in experiment [5], in experiment [6] and in experiment [8] was “inactive” throughout. In addition, the Potency result in experiment [10] was “inactive”. Further, the Potency in experiment [2] was 70.5 µM (active) and inactive. The compound was classed as inactive in experiment [7] and in experiment [9].
On to `[N-]=[N+]=CC(=O)OC[C@H](N)C(=O)O`, for which the Potency result in experiment [1], in experiment [2], in [3], in experiment [11], in experiment [12] and in [13] was “inactive” throughout. Moreover, the Potency entry in [6], in [8], in [14] and in [10] was “inactive” in each case. The activity change, positive = activation in experiment [15] (at 42.5 µM (top of the series)) was 3.09% (inactive); in experiment [15] (at 92.4 µM (top of the series)), 5.95% (inactive). In addition, the outcome in experiment [9] was inactive. Further, in experiment [18], the Potency was 38.9 µM (active) and inactive.
`CC(C)CCCCCCOC(=O)c1ccccc1C(=O)OCCCCCCC(C)C`: the Potency result in experiment [1], in experiment [2], in experiment [3], in experiment [16], in experiment [17] and in experiment [13] was “inactive” throughout. Besides, the Potency result in experiment [6] and in experiment [10] was “inactive” throughout. For the same compound, the call in [7] and in experiment [9] was inactive.
`O=C(O)CCCc1ccc(N(CCCl)CCCl)cc1`: the Potency result in experiment [1], in experiment [2], in experiment [3], in [13], in [5] and in experiment [18] was “inactive” each time. Further, the Potency in experiment [6] is 56.9 µM (active). Further, the outcome in experiment [7] and in experiment [9] was inactive.
For `C=CC(=O)OCCCCCC(C)C`, the Potency result in experiment [1], in experiment [2], in experiment [3], in experiment [4], in [13] and in [5] was “inactive” in each case. The Potency result in [6], in [8] and in [10] was “inactive” each time. Moreover, the call in experiment [7] and in experiment [9] was inactive.
On to `Oc1ccc(Cl)cc1`, for which the Potency result in [1], in experiment [3], in experiment [19], in experiment [16], in experiment [17] and in [13] was “inactive” each time. The Potency result in experiment [6], in experiment [8], in experiment [10] and in [18] was “inactive” each time. For the same compound, the result in experiment [7] and in experiment [9] was inactive.
Consider `Cc1ccc(O)c(C)c1`, for which the Potency result in experiment [1], in experiment [2], in experiment [3], in [4], in experiment [11] and in [12] was “inactive” in each case. The Potency result in experiment [13], in experiment [6], in [14] and in experiment [10] was “inactive” throughout. For the same compound, the compound was called inactive in experiment [7] and in experiment [9]. The activity change, positive = activation in [15] (at 92.4 µM (top of the series)) is -0.712% (inactive) and 11.3% (inactive).
